# Shiga toxin inh: A qHTS for Small Molecule Inhibitors of Shiga Toxin; Vero cells, Shiga toxin protein synthesis inhibition reporter; inhibition, % at 38.7 µM; hit rate 9.2% among 290,000; AID 2315, 2010; in the data active means inhibition mostly above about 28%, no sharp cut-off; inactive means mostly below about 43%; further: 0% is about no effect
# CHX counter: Cycloheximide Counterscreen for Small Molecule Inhibitors of Shiga Toxin; cell reporter, cycloheximide protein synthesis inhibition counterscreen; max response, %; hit rate 12% among 300,000; AID 2314, 2010; in the data active means max response mostly above about 13%, no sharp cut-off; inactive means mostly below about 14%; further: read at 38.3 µM for the half of the compounds with a filed dose; 0% is about no effect
# LmPK inh: qHTS Assay for Inhibitors of Leishmania Mexicana Pyruvate Kinase (LmPK); hit rate 0.37% among 290,000; purified LmPK, Kinase-Glo ATP luminescence, 1 h; Q27686; AID 1721, 2009; Potency, µM (series often up to 57.5 µM), inactives show top-dose activity change, negative = inhibition, actives largely listed as inhibitors; further: potency means the concentration at half of the fitted maximal effect; on the % scale 0 is the no-effect control and ±100 the full control effect
# Target sequence (Q27686 whole entry, looked up): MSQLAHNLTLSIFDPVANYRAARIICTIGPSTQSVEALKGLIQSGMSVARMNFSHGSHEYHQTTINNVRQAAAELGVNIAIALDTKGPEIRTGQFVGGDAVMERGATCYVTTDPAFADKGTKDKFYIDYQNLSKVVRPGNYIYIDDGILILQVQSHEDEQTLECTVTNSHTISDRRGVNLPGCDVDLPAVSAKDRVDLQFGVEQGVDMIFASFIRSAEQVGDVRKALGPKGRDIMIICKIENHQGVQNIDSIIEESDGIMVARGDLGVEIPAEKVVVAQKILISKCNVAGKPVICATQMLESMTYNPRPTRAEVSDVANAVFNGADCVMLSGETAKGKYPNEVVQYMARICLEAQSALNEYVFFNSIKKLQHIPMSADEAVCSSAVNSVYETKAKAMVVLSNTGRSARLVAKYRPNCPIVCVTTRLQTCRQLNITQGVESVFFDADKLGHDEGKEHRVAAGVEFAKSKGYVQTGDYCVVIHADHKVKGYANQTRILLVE
#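 qHTS format; LmPK 0.1 nM; substrates PEP 0.5 mM and ADP 0.1 mM. One-hour room-temperature incubation, then coupled luciferase luminescence; 0.5 nM enzyme wells mark activation.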
# Giardia FBPA inh: qHTS Assay for Inhibitors of Fructose-1,6-bisphosphate Aldolase from Giardia Lamblia; Potency, µM (titrated, usually from 59.6 µM), without a hit: at the top dose activity, negative = inhibition, usual class: inhibitors; AID 2451, 2010; purified Giardia FBPA; hit rate 0.71% among 290,000; further: potency means the concentration at half of the fitted maximal effect; on the % scale 0 is the no-effect control and ±100 the full control effect; nearly all actives have a fitted effect of over 55% in size
#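 40 nM FBPA preincubated 10 min at RT with compound (up to 57.5 uM final), then substrate plus GAPDH/TPI/NAD/arsenate coupling and diaphorase/resazurin added. Fluorescence read after 20 min at RT, 525/598 nm.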
# RE007 growth inh: qHTS Assay for Inhibitors of the HIV-1 protein Vpr | hit rate 0.21% among 360,000 | Potency, µM (highest dose often 92.2 µM), for inactives: at the top dose activity change, negative = less growth, usual class: inhibitors | S. pombe RE007 Vpr strain, BacTiter-Glo ATP luminescence, 24 h; active means well fitted falling curve with a large enough effect; inconclusive means small, poorly fitted or top-dose-only effect; inactive means no such curve, though single readings can be large or run the other way; further: potency means the concentration at half of the fitted maximal effect; on the % scale 0 is the no-effect control and ±100 the full control effect; nearly all actives have a fitted effect of over 50% in size
#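 Fission yeast strain RE007, carrying one chromosomally integrated HIV-1 vpr copy, was seeded at OD 0.01 in PMG+AL medium with 23 nL pinned compound. After 24 h at 30 °C and 99% humidity, viability was read by BacTiter-Glo luminescence.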
# TbPYK inhibitor: qHTS of Trypanosoma Brucei Inhibitors | TbPYK enzyme, Kinase-Glo Plus ATP luminescence, 45 min | Potency, µM (highest dose often 76.8 µM), inactives show at the top dose activity, negative = inhibition, actives largely listed as inhibitors | hit rate 0.12% among 410,000 | AID 624173, 2012; further: potency means the concentration at half of the fitted maximal effect; on the % scale 0 is the no-effect control and ±100 the full control effect; nearly all actives have a fitted effect of over 50% in size
#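 Enzyme and substrate buffer are dispensed first and compound is pin-transferred. ADP at 130 uM final then starts the reaction, which runs 45 min at room temperature. Detection reagent is added for 10 min before luminescence is imaged.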
# Numbers without * were called inactive; ? = inconclusive; nt = no result shown; [ ] = dose if it differs, or a comment. Only a selection was taken, and hits are over-represented in it overall. Unless noted, the call rests on the fitted dose curve; in most records, active means well fitted curve in the direction sought with a large enough effect; inconclusive means small, poorly fitted or top-dose-only effect, or another doubt; inactive means no such curve, though single readings can be large; an effect the other way counts as inactive or inconclusive.
SMILES,Shiga toxin inh,CHX counter,LmPK inh,Giardia FBPA inh,RE007 growth inh,TbPYK inhibitor
CCOC(=O)C1CCN(c2nc3ccccc3nc2C(C#N)C(=O)NCCc2ccccc2)CC1 (centres undefined),88,49*,7%,?,nt,nt
CCOC(=O)N1CCc2c(sc3c2c(=O)n(Cc2ccccc2)c(=O)n3Cc2c(F)cccc2Cl)C1,nt,nt,nt,nt,nt,-2%
Cc1sc2c(c1C)CN(CCN1CCOCC1)CN2C(=O)c1ccccc1,55,20*,0%,1%,-14%,-7%
Cc1nc(-c2ccc(S(=O)(=O)N3CCN(c4cc(Cl)ccc4C)CC3)cc2)co1,nt,nt,nt,nt,nt,-6%
CCOC(=O)c1c(S(=O)(=O)N2CCN(c3ccccc3OC)CC2)c(C)n(C)c1C,nt,nt,nt,nt,nt,-1%
CCN(CC)S(=O)(=O)c1cccc(C(=O)Oc2cccc(NC(=O)c3cccs3)c2)c1,-5,25*,1%,0%,-5%,-1%
O=C(N/N=C/C=C/c1ccccc1)c1cccs1,75*,42*,-8%,-18%,-9%,2%
CC(OC(=O)/C=C/c1ccco1)C(=O)Nc1cccc([N+](=O)[O-])c1 (centres undefined),27,1,-6%,-2%,1%,-3%
CC(=O)c1ccc(OCc2cccc(C(F)(F)F)c2)cc1O,43*,29*,-7%,-1%,-16%,-15%
O=C(Oc1ccc(Cl)c2ccccc12)N1CCCCC1,72*,32*,-1%,5%,-9%,-6%
Cc1cccc(NC(=O)/C(C#N)=C/c2ccc(Cl)cc2)n1,13,1,-4%,-4%,4%,-3%
Cc1ccc(-c2cc(-c3ccccc3)nc(Cl)n2)cc1,128*,46*,-7%,-1%,-5%,0%
COc1ccc(-c2nc3ccccc3s2)cc1NC(=O)c1ccccc1OC,nt,nt,nt,nt,nt,0%
CCn1c2ccc(Cl)cc2c2nc3ccccc3nc21,-13,-3,1%,-8%,-11%,-9%
Cc1ccc(C(=O)NCCCN2CCN(CCCNC(=O)c3ccc(C)cc3)CC2)cc1,nt,nt,nt,nt,2%,-9%
O=C(CNC(=O)c1cccnc1)N/N=C/c1ccc(O)cc1O,2,13*,-1%,-12%,13%,-11%
Cc1cccc(CN2C(=O)c3ccccc3S(=O)(=O)c3ccc(C(=O)NCCC4=CCCCC4)cc32)c1,nt,nt,nt,nt,nt,0%
Cc1ccc(C(=O)Nc2ccc3cn[nH]c3c2)cc1S(=O)(=O)N1CCCCC1,76*,38*,6%,-10%,12%,-4%
CCCN(CCC)CC(O)Cn1cc(/C=C/C(=O)c2ccc(OC)cc2)c2ccccc21 (centres undefined),nt,nt,nt,nt,nt,2%
O=C(c1cc(C2CC2)nn1-c1ccccc1)N1CCN(c2ccc(O)cc2)CC1,nt,nt,nt,nt,2%,-29%
O=C(c1ccc(F)cc1)N1CCN(c2ccccn2)CC1,nt,1,4%,-1%,-6%,-9%
Cc1nc2ccccc2c2oc(C(=O)N3CCN(C(=O)c4ccco4)CC3)cc12,21,-4,-1%,0%,-8%,1%
Cc1ccc(OCC(=O)Nc2ccc(-c3nc4ccc(C)cc4o3)cc2)cc1,80*,34*,nt,nt,nt,-1%
CCCNC(=O)NCCC12CC3CC(CC(C3)C1)C2,65*,45*,-10%,3%,24%,3%
CN(C)c1ccc(NC(=O)CSc2nc(N)c(C(=O)Nc3ccc(N(C)C)cc3)s2)cc1,65,31*,-2%,-3%,-6%,-7%
SMILES,Shiga toxin inh,CHX counter,LmPK inh,Giardia FBPA inh,RE007 growth inh,TbPYK inhibitor
CCn1c(SCC(=O)N2CC(C)OC(C)C2)nc2c([nH]c3ccccc32)c1=O (centres undefined),3,7,1%,nt,-7%,-4%
Cc1ccc(C(=O)CSc2n[nH]c(C)n2)cc1,86*,30*,-1%,?,0%,-9%
Cc1cccc(Cn2cc3c(=O)n(CC(=O)Nc4ccc(C)c(F)c4)nc-3c3cc(F)ccc32)c1,nt,nt,nt,nt,nt,-1%
CC(=O)c1ccc(NC(=O)c2cnsn2)cc1,82*,31*,-20%,1%,-18%,-10%
CSc1cccc(NC(=O)COc2ccccc2)c1,61,40*,1%,-3%,?,?
Cc1ccc(/C=C2/SC(=S)N(CCCC(=O)Nc3ccc(O)cc3)C2=O)cc1,25*,31*,2%,-4%,-8%,5%

# From PubChem
